Results as given in PubChem BioAssay (EPA / NIEHS).
The source made the active and inactive calls. Rule for the calls: active = hit-call score of the fitted dose curve at least 0.9, where 1 is the maximum; inactive = score below 0.9.

How the values were obtained:
[1] = CEETOX_H295R_CORTISOL: CeeTox H295R High-throughput Steroidogenesis Assay for Cortisol (AID 2283438); conditions: actives raise or lower the signal
In short: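 Forskolin 10 uM 48 h prestim → test cmpd in DMSO (0.1% final) 48 h → medium MTBE-extracted → LC-MS/MS cortisol vs 7-pt std curve. Gain/loss of signal fitted vs DMSO. MTT viability in same wells.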

[2] = CEETOX_H295R_DOC: CeeTox H295R High-throughput Steroidogenesis Assay for DOC (AID 2283439); conditions: actives raise or lower the signal
In short: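 Readout: 11-deoxycorticosterone in culture medium by reverse-phase C18 HPLC with ESI+ tandem MS after MTBE extraction. Cells: H295R, forskolin-primed (10 uM, 48 h), chemical-treated 48 h; DMSO 0.1% final. Activity fitted bidirectionally versus DMSO.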

[3] = CEETOX_H295R_ESTRADIOL: CeeTox H295R High-throughput Steroidogenesis Assay for Estradiol (AID 2283440); conditions: actives raise or lower the signal;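 note: estradiol secreted into medium quantified by LC-MS/MS after dansyl derivatisation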
In short: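 Estradiol in spent medium measured by LC-MS/MS after dansyl chloride derivatisation. Forskolin-primed (10 uM, 48 h) human adrenal H295R cells received test chemical 48 h at 0.1% DMSO; concentrations lowered until MTT viability >/=70%.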

[4] = CEETOX_H295R_ESTRONE: CeeTox H295R High-throughput Steroidogenesis Assay for Estrone (AID 2283441); conditions: actives raise or lower the signal;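 note: estrone secreted into medium measured by LC-MS/MS after dansyl derivatization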
In short: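 H295R cells prestimulated 48 h with 10 uM forskolin, then exposed 48 h to chemicals in 0.1% DMSO final; estrone in medium extracted with MTBE, dansyl-derivatized, quantified by HPLC-MS/MS; bidirectional fitting versus DMSO, viability by MTT.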

[5] = CEETOX_H295R_PROG: CeeTox H295R High-throughput Steroidogenesis Assay for Progesterone (PROG) (AID 2283442); conditions: actives raise or lower the signal;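 for AC50: human H295R adrenal cells primed with 10 µM forskolin before dosing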
In short: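 Progesterone secreted by human H295R cells was measured by LC-MS/MS following 48 h chemical exposure at 0.1% DMSO, preceded by 48 h forskolin (10 uM) stimulation. Same-well MTT viability; cytotoxic concentrations diluted 10- or 100-fold and retested.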

[6] = CEETOX_H295R_TESTO: CeeTox H295R High-throughput Steroidogenesis Assay for Testosterone (TESTO) (AID 2283457); conditions: actives raise or lower the signal;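 for AC50: cells exposed to chemicals for 48 h before medium collection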
In short: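 Testosterone secreted into the medium over 48 h by H295R cells (maximum passage 10) was quantified by LC-MS/MS after MTBE extraction. Fitted in both directions against DMSO, with concentrations diluted until MTT viability was ≥70%.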

[7] = read-out: Cyclin D2 (CCND2), CCND2 (gene 894); test: LTEA_HepaRG_CCND2: Life Technologies and Expression Analysis (LTEA) Assay for Cyclin D2 (CCND2) using HepaRG (AID 2283449); conditions: mRNA level, 48 h; actives raise or lower the signal
In short: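 Read-out is CCND2 mRNA level measured by qRT-PCR in human HepaRG liver cells and normalised to three housekeeping genes. Chemicals were applied for 48 h at up to 100 uM, with gain or loss fitted relative to 0.5% DMSO.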

[8] = read-out: Cyclin Dependent Kinase Inhibitor 1A (CDKN1A), CDKN1A (gene 1026); test: LTEA_HepaRG_CDKN1A: Life Technologies and Expression Analysis (LTEA) Assay for Cyclin Dependent Kinase Inhibitor 1A (CDKN1A) using HepaRG (AID 2283450); conditions: mRNA level, 48 h; actives raise or lower the signal
In short: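 Expression quantified by Fluidigm qRT-PCR with ACTB, GAPDH and POLR2A normalization, fitted bidirectionally against 0.5% DMSO. Cells: HepaRG, plated 48 h then treated 48 h in serum-free induction medium, top concentration 100 uM with half-log dilutions.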

[9] = read-out: Cyclin D1 (CCND1), CCND1 (gene 595); test: LTEA_HepaRG_CCND1: Life Technologies and Expression Analysis (LTEA) Assay for Cyclin D1 (CCND1) using HepaRG (AID 2283451); conditions: mRNA level, 48 h; actives raise or lower the signal
In short: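 Expression of CCND1 was quantified by qRT-PCR on Fluidigm arrays using ACTB, GAPDH and POLR2A as reference genes. HepaRG cultures, plated 48 h beforehand, were dosed for 48 h at up to 100 uM (half-log, 8 points) in 0.5% DMSO.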

[10] = read-out: catalase (CAT), CAT (gene 847); test: LTEA_HepaRG_CAT: Life Technologies and Expression Analysis (LTEA) Assay for catalase (CAT) using HepaRG (AID 2283452); conditions: mRNA level, 48 h; actives raise or lower the signal;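 for AC50: TaqMan qRT-PCR signal normalized to ACTB GAPDH and POLR2A housekeeping genes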
In short: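 Expression of CAT was quantified by TaqMan qRT-PCR with ACTB/GAPDH/POLR2A normalization after 48 h chemical exposure of HepaRG. Eight-point half-log series, top 100 uM, in 0.5% DMSO; gain or loss fitted against vehicle.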

[11] = read-out: flavin-containing dimethylaniline monooxygenases 3 (FMO3), FMO3 (gene 2328); test: LTEA_HepaRG_FMO3: Life Technologies and Expression Analysis (LTEA) Assay for flavin-containing dimethylaniline monooxygenases 3 (FMO3) using HepaRG (AID 2283453); conditions: mRNA level, 48 h; actives raise or lower the signal;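 for AC50: differentiated human HepaRG liver cells in serum-free induction medium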
In short: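 Differentiated HepaRG cells in serum-free induction medium, exposed 48 h in duplicate to 8 half-log concentrations up to 100 uM in 0.5% DMSO. FMO3 mRNA by qRT-PCR, normalized to ACTB, GAPDH, POLR2A; bidirectional fit vs DMSO.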

[12] = read-out: Cytochrome P450 (CYP1A1), CYP1A1 (gene 1543); test: LTEA_HepaRG_CYP1A1: Life Technologies and Expression Analysis (LTEA) Assay for Cytochrome P450 (CYP1A1) using HepaRG (AID 2283454); conditions: mRNA level, 48 h; actives raise or lower the signal
In short: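 CYP1A1 transcript levels measured by Fluidigm qRT-PCR against three housekeeping genes, 48 h after chemical dosing of human HepaRG cells (highest concentration 100 uM, half-log steps, 0.5% DMSO vehicle). Gain or loss of signal fitted relative to DMSO.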

[13] = read-out: CFLAR gene, CFLAR (gene 8837); test: LTEA_HepaRG_CFLAR: Life Technologies and Expression Analysis (LTEA) Assay for CFLAR gene using HepaRG (AID 2283455); conditions: mRNA level, 48 h; actives raise or lower the signal
In short: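 HepaRG, 48 h exposure, 8-pt conc-response (100 uM top, half-log), 0.5% DMSO vehicle, duplicates. CFLAR expression by qRT-PCR; ACTB/GAPDH/POLR2A normalization; gain or loss fit vs DMSO baseline.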

[14] = read-out: Forkhead box O1 (FOXO1), FOXO1 (gene 2308); test: LTEA_HepaRG_FOXO1: Life Technologies and Expression Analysis (LTEA) Assay for Forkhead box O1 (FOXO1) using HepaRG (AID 2283456); conditions: mRNA level, 48 h; actives raise or lower the signal
In short: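 Readout is FOXO1 transcript level by multiplexed qRT-PCR against three housekeeping genes, curve-fitted in both directions relative to 0.5% DMSO vehicle. Human HepaRG cultures received chemicals for 48 h, up to 100 uM in half-log steps.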

[15] = read-out: growth arrest and DNA damage 45 (GADD45A), GADD45A (gene 1647); test: LTEA_HepaRG_GADD45A: Life Technologies and Expression Analysis (LTEA) Assay for growth arrest and DNA damage 45 (GADD45A) using HepaRG (AID 2283458); conditions: mRNA level, 48 h; actives raise or lower the signal
In short: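 Cells plated and cultured 48 h, switched to serum-free induction medium, then dosed for 48 h (100 uM top, half-log dilutions, 0.5% DMSO). RNA was isolated and transcript measured by Fluidigm qRT-PCR.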

[16] = read-out: Forkhead box O3 (FOXO3), FOXO3 (gene 2309); test: LTEA_HepaRG_FOXO3: Life Technologies and Expression Analysis (LTEA) Assay for Forkhead box O3 (FOXO3) using HepaRG (AID 2283459); conditions: mRNA level, 48 h; actives raise or lower the signal
In short: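 HepaRG, 48 h post-dose; 8 conc., half-log from 100 uM, 0.5% DMSO, duplicates; serum-free induction medium. Readout: FOXO3 mRNA, TaqMan qRT-PCR, housekeeping-normalized. Bidirectional curve fit vs DMSO baseline.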

[17] = read-out: ABC Transporter (ABCB1), ABCB1 (gene 5243); test: LTEA_HepaRG_ABCB1: Life Technologies and Expression Analysis (LTEA) Assay for ABC Transporter (ABCB1) using HepaRG (AID 2283460); conditions: mRNA level, 48 h; actives raise or lower the signal
In short: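 Expression of ABCB1 was quantified by qRT-PCR against three housekeeping genes after human HepaRG cultures received test chemicals for 48 hours. Concentrations spanned eight half-log steps topping at 100 uM in 0.5% DMSO; gain or loss of signal was fitted relative to vehicle.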

[18] = read-out: ABC Transporter (ABCC3), ABCC3 (gene 8714); test: LTEA_HepaRG_ABCC3: Life Technologies and Expression Analysis (LTEA) Assay for ABC Transporter (ABCC3) using HepaRG (AID 2283462); conditions: mRNA level, 48 h; actives raise or lower the signal
In short: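 Transcript level by TaqMan qRT-PCR, normalised to three housekeeping genes, fitted in both directions relative to vehicle. Chemicals tested in duplicate at eight half-log concentrations up to 100 uM for 48 h on HepaRG cells (0.5% DMSO).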

[19] = read-out: ABC Transporter (ABCC2), ABCC2 (gene 1244); test: LTEA_HepaRG_ABCC2: Life Technologies and Expression Analysis (LTEA) Assay for ABC Transporter (ABCC2) using HepaRG (AID 2283464); conditions: mRNA level, 48 h; actives raise or lower the signal
In short: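 Endpoint is ABCC2 transcript level from qRT-PCR, normalized to three housekeeping genes and fitted bidirectionally relative to DMSO. Human HepaRG cells received test chemical for 48 h at up to 100 uM (8 points, half-log steps, 0.5% DMSO), duplicate wells.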

[20] = read-out: Fatty acid synthase (Homo sapiens) (UniProt P49327); test: LTEA_HepaRG_FASN: Life Technologies and Expression Analysis (LTEA) Assay for Fatty Acid Synthase (FASN) using HepaRG (AID 2283448); conditions: mRNA level, 48 h; actives raise or lower the signal;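 for AC50: differentiated human HepaRG liver cells in serum-free induction medium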
In short: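 FASN expression changes, up or down relative to 0.5% DMSO, were measured by qRT-PCR in human HepaRG cells after 48 h treatment with chemicals at eight concentrations (half-log steps from 100 uM).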

Measured: AC50

Fatty acid synthase (Homo sapiens), sequence (P49327 whole entry, looked up): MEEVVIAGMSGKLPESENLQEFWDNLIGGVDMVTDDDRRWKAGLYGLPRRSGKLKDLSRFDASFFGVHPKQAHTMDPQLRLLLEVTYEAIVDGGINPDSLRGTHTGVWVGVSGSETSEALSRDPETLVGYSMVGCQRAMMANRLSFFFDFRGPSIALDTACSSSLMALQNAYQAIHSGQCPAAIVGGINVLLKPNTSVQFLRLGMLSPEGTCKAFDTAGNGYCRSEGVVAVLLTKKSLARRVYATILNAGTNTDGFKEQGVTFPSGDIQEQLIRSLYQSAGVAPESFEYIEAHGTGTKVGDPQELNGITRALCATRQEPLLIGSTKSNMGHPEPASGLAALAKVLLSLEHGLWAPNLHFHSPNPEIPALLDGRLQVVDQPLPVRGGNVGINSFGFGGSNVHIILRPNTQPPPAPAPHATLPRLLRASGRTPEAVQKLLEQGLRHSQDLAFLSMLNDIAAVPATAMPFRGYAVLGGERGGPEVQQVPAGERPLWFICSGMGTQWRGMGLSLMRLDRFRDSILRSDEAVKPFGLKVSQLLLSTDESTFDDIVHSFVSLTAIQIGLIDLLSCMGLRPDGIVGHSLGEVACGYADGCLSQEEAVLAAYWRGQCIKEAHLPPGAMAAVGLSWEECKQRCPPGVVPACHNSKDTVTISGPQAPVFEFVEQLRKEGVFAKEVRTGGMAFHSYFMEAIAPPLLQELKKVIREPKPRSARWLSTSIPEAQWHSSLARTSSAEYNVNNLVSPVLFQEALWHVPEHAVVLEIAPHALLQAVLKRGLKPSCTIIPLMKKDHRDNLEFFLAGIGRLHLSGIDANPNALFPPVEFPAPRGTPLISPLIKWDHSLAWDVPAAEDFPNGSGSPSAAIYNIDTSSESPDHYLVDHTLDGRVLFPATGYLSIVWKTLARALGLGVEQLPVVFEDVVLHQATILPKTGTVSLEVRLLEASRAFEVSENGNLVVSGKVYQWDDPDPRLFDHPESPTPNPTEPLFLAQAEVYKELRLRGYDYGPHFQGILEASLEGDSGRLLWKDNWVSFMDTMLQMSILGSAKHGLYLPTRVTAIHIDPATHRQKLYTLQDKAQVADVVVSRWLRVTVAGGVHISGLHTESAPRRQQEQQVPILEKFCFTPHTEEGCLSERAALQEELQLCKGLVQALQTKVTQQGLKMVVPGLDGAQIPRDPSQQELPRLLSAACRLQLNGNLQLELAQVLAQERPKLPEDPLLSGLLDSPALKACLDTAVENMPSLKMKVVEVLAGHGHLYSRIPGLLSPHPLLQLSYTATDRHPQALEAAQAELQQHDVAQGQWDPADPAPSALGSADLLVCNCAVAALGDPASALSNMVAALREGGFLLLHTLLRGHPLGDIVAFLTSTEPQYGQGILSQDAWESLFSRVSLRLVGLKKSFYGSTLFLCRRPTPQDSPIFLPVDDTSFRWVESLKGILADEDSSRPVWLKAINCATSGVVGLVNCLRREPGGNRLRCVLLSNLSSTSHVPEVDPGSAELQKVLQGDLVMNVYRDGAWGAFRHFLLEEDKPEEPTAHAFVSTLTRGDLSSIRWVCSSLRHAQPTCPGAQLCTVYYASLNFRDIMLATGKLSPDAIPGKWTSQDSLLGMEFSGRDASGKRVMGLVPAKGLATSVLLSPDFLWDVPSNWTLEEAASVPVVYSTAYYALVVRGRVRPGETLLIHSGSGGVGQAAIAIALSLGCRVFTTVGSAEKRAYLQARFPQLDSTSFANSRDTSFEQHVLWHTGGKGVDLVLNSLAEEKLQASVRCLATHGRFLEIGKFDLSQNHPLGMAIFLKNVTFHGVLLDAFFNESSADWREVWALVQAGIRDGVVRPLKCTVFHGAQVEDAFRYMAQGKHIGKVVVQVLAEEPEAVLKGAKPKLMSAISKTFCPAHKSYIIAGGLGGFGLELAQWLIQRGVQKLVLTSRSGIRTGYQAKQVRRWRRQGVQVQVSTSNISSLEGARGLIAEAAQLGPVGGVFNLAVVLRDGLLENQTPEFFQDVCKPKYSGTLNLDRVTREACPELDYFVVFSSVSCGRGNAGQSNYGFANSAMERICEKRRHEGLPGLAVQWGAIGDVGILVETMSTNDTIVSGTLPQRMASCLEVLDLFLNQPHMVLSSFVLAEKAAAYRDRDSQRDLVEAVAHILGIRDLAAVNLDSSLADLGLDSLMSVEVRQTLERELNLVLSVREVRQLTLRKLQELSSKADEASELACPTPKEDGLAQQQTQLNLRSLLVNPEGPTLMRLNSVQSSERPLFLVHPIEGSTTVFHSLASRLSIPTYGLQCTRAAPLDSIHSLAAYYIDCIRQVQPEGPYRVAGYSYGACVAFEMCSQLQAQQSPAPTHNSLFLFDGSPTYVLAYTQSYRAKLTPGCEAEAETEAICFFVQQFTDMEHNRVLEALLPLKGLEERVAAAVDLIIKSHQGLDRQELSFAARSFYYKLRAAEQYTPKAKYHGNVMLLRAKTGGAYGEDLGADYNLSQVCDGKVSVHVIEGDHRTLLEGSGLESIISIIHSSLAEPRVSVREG

CC(C)CCOCCC(C)C
inactive: [1] | [2] | [3] | [4] | [5] | [6]

N=C(N)c1ccc(OCCCCCOc2ccc(C(=N)N)cc2)cc1
inactive: [7] | [9] | [12] | [16]
active: [8] 10.1 µM | [10] 6.7 µM | [11] 6.68 µM | [13] 30.5 µM | [14] 43.8 µM | [15] 4.21 µM | [17] 4.87 µM | [18] 3.46 µM | [19] 25.6 µM

CCCCCC(C)OC(=O)COc1ccc(Cl)c2cccnc12 (centres undefined)
inactive: [2] | [5]
active: [1] 34.9 µM

Oc1cc2ccccc2cc1O
inactive: [1] | [2] | [3] | [4] | [5] | [6]

CC(C)(c1ccc(Oc2ccc(N)cc2)cc1)c1ccc(Oc2ccc(N)cc2)cc1
active: [1] 0.401 µM | [2] 200 nM | [5] 134 nM | [6] 0.334 µM
inactive: [3] | [4]

CCCCCc1ccc(O)cc1
inactive: [1] | [2] | [3] | [4] | [5]
active: [6] 50 µM

CN(C)CCOC(c1ccccc1)c1ccccc1
active: [20] 50 µM
not listed: [1] | [2] | [3] | [4] | [5] | [6] | [7] | [12]
inactive: all other assays above

CCC(C)c1ccccc1O (centres undefined)
active: [12] 50 µM
not listed: [1] | [2] | [3] | [4] | [5] | [6]
inactive: all other assays above

COc1cccc(O)c1
inactive: [1] | [2] | [5]
